The structures appear in SMILES notation. Where “and” joins values, the source holds several entries; their conditions need not be identical. Equal values may be shown once. Results filed as inconclusive are left out. A number with no mark means an inactive call. Calls of active or inactive are those of the source. Unless noted, calls follow the shape of the dose curve; as a rule, active = well fitted curve in the direction sought with a large enough effect; inconclusive = small, poorly fitted or top-dose-only effect, or another doubt; inactive = no such curve, though single readings can be large; an effect the other way counts as inactive or inconclusive.

Assay [1] deals with Cellular tumor antigen p53 (Homo sapiens) (UniProt P04637). Briefly: Primary qHTS for small molecule compounds that upregulate eGFP-tagged delta133p53alpha (in N-terminal) cells. (AID 2060322). Also: nearly all actives have a fitted effect of over 75% in size. Also: potency is read from the fitted curve at half-maximal effect.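 As to activation: series mostly up to about 56 µM; 0% = DMSO vehicle and 100% = reference activator.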 Conditions: NCI-H358 eGFP-delta133p53alpha fluorescence, 24 h; activation: stronger effect = higher value. A digest of the protocol:
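NCI-H358 cells pre-induced 24 h with 10 ng/ml doxycycline to express N-terminal eGFP-delta133p53alpha, then dosed 24 h at 37C without doxycycline; fixed, Hoechst-stained, GFP intensity by laser scanning cytometry, normalized to DMSO (0%) and 57.5 uM 5-azacytidine (100%).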
A general note: In qHTS, concentration-response curves come from the screen itself.

For assay [2] the target is unchanged. The experiment in a line: Primary qHTS for small molecule compounds that upregulate eGFP-tagged delta133p53alpha (in C-terminal) cells. (AID 2060324). Also: potency is read from the fitted curve at half-maximal effect. A digest of the protocol: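 NCI-H358 cells pre-induced 24 h with 100 ng/ml doxycycline to express delta133p53alpha-eGFP, then dosed in doxycycline-free medium for 24 h at 37C. Fixed, Hoechst-stained; GFP intensity by laser scanning cytometry, normalized to DMSO wells.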

Assay [3] deals with Aldehyde dehydrogenase, mitochondrial (Homo sapiens) (UniProt P05091). The experiment in a line: qHTS for Inhibitors of the Aldehyde Dehydrogenase Family (ALDH2) Validation screens (AID 2061302; active = well fitted inhibition curve with a large enough effect; title and protocol of this record describe different tests;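 also: plate controls were DMSO vehicle for no effect and maximal DPI positive control response for full effect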).
The target in assay [4] is Retinaldehyde dehydrogenase 3 (Homo sapiens) (UniProt P47895). Briefly: qHTS for Inhibitors of the Aldehyde Dehydrogenase Family (ALDH1A3) Validation screen (AID 2061312). Also: % is scaled to controls: 0 for no effect and ±100 for the full control effect; nearly all actives have a fitted effect of over 45% in size.

Chain of Cellular tumor antigen p53 (Homo sapiens) (P04637 whole entry, looked up): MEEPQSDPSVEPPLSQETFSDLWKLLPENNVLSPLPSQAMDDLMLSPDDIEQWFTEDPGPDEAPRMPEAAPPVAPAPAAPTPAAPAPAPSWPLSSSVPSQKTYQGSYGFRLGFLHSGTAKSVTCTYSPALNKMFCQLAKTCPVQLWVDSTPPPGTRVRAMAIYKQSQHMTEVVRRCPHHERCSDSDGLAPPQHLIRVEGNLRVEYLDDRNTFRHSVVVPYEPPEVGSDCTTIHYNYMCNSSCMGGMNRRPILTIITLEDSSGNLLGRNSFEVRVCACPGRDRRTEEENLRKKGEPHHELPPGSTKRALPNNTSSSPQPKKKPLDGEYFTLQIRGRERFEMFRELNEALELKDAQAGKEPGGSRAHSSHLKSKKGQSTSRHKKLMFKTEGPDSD

Regarding `CSc1ccc(C(=O)c2[nH]c(=O)[nH]c2C)cc1`, the activation in assay [1] was -17.5% and -26.2%. Further, the Potency result in assay [2], in assay [3] and in assay [4] was “inactive” throughout.

As to `CCOC(=O)C1=C(C)NC(C)=C(C(=O)OC)C1c1cccc(Cl)c1Cl` (configuration not stated), in assay [1], the activation was 16.4% and -13.8%. Also, the Potency result in assay [2], in assay [3] and in assay [4] was “inactive” each time.

Take `C[C@]12C[C@H](O)[C@H]3[C@@H](CCC4=CC(=O)CC[C@@]43C)[C@@H]1CC[C@@H]2C(=O)CO`: the activation in assay [1] is -5.02% and -5.37%. Also, the Potency result in assay [2], in assay [3] and in assay [4] was “inactive” in each case.

`CC1(C)CCC=[N+]1[O-]`: in assay [1], the activation is 8.43%. Further, the Potency result in assay [2], in assay [3] and in assay [4] was “inactive” each time.

For `O=C(NCCN1CCOCC1)c1ccc(Cl)cc1`, in assay [1], the activation was -2.82% and -8.35%. The Potency result in assay [2], in assay [3] and in assay [4] was “inactive” in each case.

As for `CC(CN(C)C)CN1c2ccccc2CCc2ccccc21` (configuration not stated), in assay [1], the activation is -10% and -21.6%. For the same compound, the Potency entry in assay [2], in assay [3] and in assay [4] was “inactive” in each case.

Regarding `COC(=O)[C@@H](N)Cc1ccc(O)c(O)c1`, the activation in assay [1] is 2.51% and -29.9%. Moreover, the Potency entry in assay [2], in assay [3] and in assay [4] was “inactive” throughout.

In the case of `O=c1[nH]c(=O)n([C@H]2C[C@H](O)[C@@H](CO)O2)cc1Br`, the activation in assay [1] was -16.4% and -22.3%. For the same compound, the Potency result in assay [2], in assay [3] and in assay [4] was “inactive” each time.

Regarding `O=C(O)CCCCCCCC(=O)O`, in assay [1], the activation is 17.5% and -5.1%. Further, the Potency entry in assay [2], in assay [3] and in assay [4] was “inactive” throughout.

For `Cn1cc(C2=C(c3ccc(Cl)cc3Cl)C(=O)NC2=O)c2ccccc21`, the values for the Potency in assay [1] and in assay [2] were 10.7 µM (active) and 2.39 µM (active), respectively. Also, the Potency result in assay [3] and in assay [4] was “inactive” in each case.

For `COC(=O)c1c(C)[nH]c(C)c1C(=O)c1ccccc1Cc1ccccc1`, the activation in assay [1] was -23.2%. The Potency result in assay [2], in assay [3] and in assay [4] was “inactive” throughout.

On to `Cn1cc(C(=O)OCC2CCN(CCNS(C)(=O)=O)CC2)c2ccccc21`, for which the activation in assay [1] is -16.5%. Also, the Potency result in assay [2], in assay [3] and in assay [4] was “inactive” in each case.

In the case of `O=c1ccn([C@@H]2O[C@H](COP(=O)(O)OP(=O)(O)O)[C@@H](O)[C@H]2O)c(=O)[nH]1`, the activation in assay [1] was -29.5%. Further, the Potency entry in assay [2], in assay [3] and in assay [4] was “inactive” each time.

For `Cn1cnc2c(NCc3ccccc3)nc(NCCO)nc21`, in assay [1], the activation is -37%. Besides, the Potency entry in assay [2], in assay [3] and in assay [4] was “inactive” throughout.

On to `CC(C)(C)NC[C@H](O)COc1nsnc1N1CCOCC1`, for which, in assay [1], the activation was -9.94%. The Potency result in assay [2], in assay [3] and in assay [4] was “inactive” each time.

As to `CCCCNc1c(C(=O)OCC)c(C)nc2c1cnn2CC`, the activation in assay [1] was 8.47% and 3.05%. The Potency result in assay [2], in assay [3] and in assay [4] was “inactive” in each case.

`FC(F)(F)c1ccccc1-n1ccnc1`: the activation in assay [1] was 8.47% and -16.2%. Besides, the Potency entry in assay [2], in assay [3] and in assay [4] was “inactive” in each case.

For the compound `Nc1cc(=O)[nH]c(N)n1`, in assay [1], the activation was -34.3% and -22.6%. The Potency result in assay [2], in assay [3] and in assay [4] was “inactive” throughout.

Consider `C[C@]12C=CC(=O)C=C1CC[C@H]1[C@@H]3C[C@@H](O)[C@](O)(C(=O)CO)[C@@]3(C)C[C@H](O)[C@@]12F`, for which the activation in assay [1] is 10.9% and -4.1%. For the same compound, the Potency result in assay [2], in assay [3] and in assay [4] was “inactive” in each case.

For `NS(=O)(=O)C#Cc1ccccc1`, the activation in assay [1] is 60.6%. Moreover, the Potency in assay [2] is 30.1 µM (active). For the same compound, the Potency entry in assay [3] and in assay [4] was “inactive” each time.

Turning to `CCCCNC(=O)NS(=O)(=O)c1ccc(C)cc1`, in assay [1], the activation was -35.6% and -11.9%. The Potency result in assay [2], in assay [3] and in assay [4] was “inactive” in each case.

For the compound `CCN(CC)CCOCCOC(=O)C1(c2ccccc2)CCCC1`, in assay [1], the activation is -17.5% and -6.79%. Moreover, the Potency entry in assay [2], in assay [3] and in assay [4] was “inactive” in each case.

With `O=C1/C(=C/c2ccsc2)CC/C1=C\c1cccs1`, in assay [1], the activation was 14.3%. The Potency result in assay [2], in assay [3] and in assay [4] was “inactive” each time.

As for `N[C@@H](Cc1cnc[nH]1)C(=O)O`, in assay [1], the activation was 30.1%. For the same compound, the Potency result in assay [2], in assay [3] and in assay [4] was “inactive” each time.

Consider `CC(C)NC[C@H](O)COc1cccc2[nH]ccc12`, for which the activation in assay [1] is 15.4%. The Potency entry in assay [2], in assay [3] and in assay [4] was “inactive” in each case.

For `COc1ccc(CCN(C)CCCC(C#N)(c2cc(OC)c(OC)c(OC)c2)C(C)C)cc1OC` (configuration not stated), the activation in assay [1] was -8.73%. The Potency entry in assay [2], in assay [3] and in assay [4] was “inactive” throughout.

Regarding `CC(=O)O[C@H]1CC2(C)[C@@H](C[C@@H](O)[C@H]3[C@@]4(C)CC[C@@H](O)[C@@H](C)[C@@H]4CC[C@@]32C)C1=C(CCC=C(C)C)C(=O)O` (some centres not stated), in assay [1], the activation is -11.4%. Also, the Potency entry in assay [2], in assay [3] and in assay [4] was “inactive” throughout.

For the compound `Nc1nc2c(ncn2[C@@H]2O[C@H](CO)[C@@H](O)[C@@H]2O)c(=O)[nH]1`, the activation in assay [1] is -6.66%. In addition, the Potency result in assay [2], in assay [3] and in assay [4] was “inactive” in each case.

As to `C=C(C)C1CC=C(C(=O)O)CC1` (configuration not stated), in assay [1], the activation was -6.28%. The Potency result in assay [2], in assay [3] and in assay [4] was “inactive” throughout.

As to `OC[C@H]1O[C@@H](n2cnc3cncnc32)[C@H](O)[C@@H]1O`, the activation in assay [1] was -14.1%. Further, the Potency entry in assay [2], in assay [3] and in assay [4] was “inactive” throughout.

As to `O=c1[nH]c2cc(C(F)(F)F)ccc2n1-c1cc(C(F)(F)F)ccc1O`, the activation in assay [1] is -56.6%. Moreover, the Potency result in assay [2], in assay [3] and in assay [4] was “inactive” in each case.

As for `CCCn1c(=O)c(C)cn2nc(N)nc12`, the activation in assay [1] was -37.9%. The Potency result in assay [2], in assay [3] and in assay [4] was “inactive” in each case.

Regarding `CN(C)CCN(Cc1cccs1)c1ccccn1`, the activation in assay [1] is -15.3% and -8.14%. For the same compound, the Potency entry in assay [2], in assay [3] and in assay [4] was “inactive” each time.

For the origin of these results see PubChem BioAssay (NCATS).
